Our source for the remaining activity values is PubChem BioAssay.

SMILES strings stand for the structures. Values without a mark were called inactive. No rule for the calls is given here.

Broadly, the remaining activity is the signal under treatment as a percentage of the control signal.

This experiment concerns Aerobactin synthetase IucA (Klebsiella pneumoniae, hypervirulent). The experiment in a line: biochemical IucA inhibition screen of LOPAC library by absorbance (AID 1346212).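 Also: 100% = no compound wells and 0% = no enzyme wells.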 The conditions noted are these: IucA enzyme assay, absorbance (OD) readout; stronger effect = lower value;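 tested at 8 µM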.
For `CC(C)(C)c1ccc(C(O)CCCN2CCC(C(O)(c3ccccc3)c3ccccc3)CC2)cc1` (centres undefined), the remaining activity was 101%.

Turning to `O=c1[nH]ccc2c(O)cccc12`, the remaining activity is 117%.

In the case of `NCCCNCCCCNCCCN`, the remaining activity is 108%.

Take `C#CC(N)CCC(=O)O` (centres undefined): the remaining activity is 122%.

Turning to `N=C1Sc2ccccc2C2=NCCCN12`, the remaining activity was 118%.

Consider `CCCCNc1c(C(=O)OCC)c(C)nc2c1cnn2CC`, for which the remaining activity was 121%.

Take `CCNC(=O)N1CCN(CCCC(c2ccc(F)cc2)c2ccc(F)cc2)CC1`: the remaining activity was 112%.

With `O=C(O)[C@@H]1C[C@@H](C(=O)O)N1`, the remaining activity is 115%.

As to `CC(C)NC[C@@H](O)c1ccc(O)c(O)c1`, the remaining activity was 119%.

As to `CCCCCCCCCCCCCCCC(=O)NCCO`, the remaining activity is 118%.

For `CNCC[C@@H](Oc1ccc(C(F)(F)F)cc1)c1ccccc1`, the remaining activity was 105%.

For the compound `COc1cc(-c2ccc(=O)[nH]n2)ccc1OC(F)F`, the remaining activity was 119%.

Take `NCCNS(=O)(=O)c1cccc2c(Cl)cccc12`: the remaining activity was 96.1%.

In the case of `O=C(Cc1ccc(Cl)c(Cl)c1)OCCN1CCCC1`, the remaining activity was 117%.

Consider `N=C(N)SCCc1ccc(CCSC(=N)N)cc1`, for which the remaining activity was 102%.

`CSC(=N)N`: the remaining activity is 123%.

Regarding `CC[C@H](C)C(=O)O[C@H]1CCC=C2C=C[C@H](C)[C@H](CC[C@@H]3C[C@@H](O)CC(=O)O3)[C@H]21`, the remaining activity was 118%.

With `Nc1ccc(-c2nc3ccc(-c4nc5ccc(N)cc5[nH]4)cc3[nH]2)cc1`, the remaining activity is 114%.

As to `CC(C)NC[C@H](O)COc1cccc2ccccc12`, the remaining activity was 92.7%.

In the case of `CN1CCc2cc(O)c(O)cc2C(c2ccccc2)C1` (centres undefined), the remaining activity was 105%.

For the compound `CCOC(=O)C12CC1/C(=N\O)c1ccccc1O2` (centres undefined), the remaining activity was 108%.

Turning to `CCN1CCC[C@H]1CNC(=O)c1c(O)c(Cl)cc(Cl)c1OC`, the remaining activity is 98.9%.

Regarding `COC(=O)c1c(-c2cc(OC)c(OC)c(OC)c2)c2ccc(OCc3ccccn3)cc2c(=O)n1-c1ccc(N)cc1`, the remaining activity is 86.8%.

Regarding `Cc1cc(C)c(/C=C2\C(=O)Nc3ccccc32)[nH]1`, the remaining activity was 118%.

On to `C[C@@H]1O[C@@H](O[C@H]2C[C@@H](O)[C@]3(CO)[C@H]4[C@H](O)C[C@]5(C)[C@@H](C6COC(=O)C6)CC[C@]5(O)[C@@H]4CC[C@]3(O)C2)[C@H](O)[C@H](O)[C@H]1O` (some centres undefined), for which the remaining activity was 97.8%.

With `COc1ccccc1CNCCCCCCNCCCCCCCCNCCCCCCNCc1ccccc1OC`, the remaining activity was 91.3%.

Turning to `CC(=O)C(C)=O`, the remaining activity is 97%.

Regarding `CCOC(=O)c1cnc2c(cnn2CC)c1NN=C(C)C`, the remaining activity was 124%.

For `CCN(CC)CCCCCCCCOC(=O)c1cc(OC)c(OC)c(OC)c1`, the remaining activity is 100%.

As for `CCCCOC(=O)NS(=O)(=O)c1sc(CC(C)C)cc1-c1ccc(Cn2c(CC)nc3c(C)cc(C)nc32)cc1`, the remaining activity is 116%.

As to `CC(=O)Oc1cc(C(C)C)c(OCCN(C)C)cc1C`, the remaining activity is 118%.

For the compound `O=C(O)c1ccccc1Nc1cccc(OCc2ccc3ccccc3n2)c1`, the remaining activity is 125%.

On to `COC(=O)c1c(-c2cc(OC)c(OC)c(OC)c2)c2ccnc(OCc3ncccn3)c2c(=O)n1Cc1ccnc(C)c1`, for which the remaining activity was 101%.

In the case of `NS(=O)(=O)C#Cc1ccccc1`, the remaining activity is 118%.

Regarding `O=C(O)c1cc([N+](=O)[O-])ccc1NCCCc1ccccc1`, the remaining activity is 118%.

For `NC1C=CC=C(C(=O)O)C1` (centres undefined), the remaining activity was 125%.

Take `COc1ccc(CCn2nnnc2C2(c3ccc(C)cc3)CC2)cc1`: the remaining activity is 115%.

As for `Nc1nc(OCc2ccccc2)c2[nH]cnc2n1`, the remaining activity was 103%.

Regarding `O=S(=O)(c1cccc2c(I)cccc12)N1CCCNCC1`, the remaining activity is 107%.
